Only some compounds are listed: those with a hit (about 2.9% of all), similar ones and a draw of the others.
Mtb hypoxia inh – reduces hypoxia-regulated biosensor signal in M. tuberculosis; M. tuberculosis hypoxia-regulated fluorescent reporter, fluorescence; fluorescence inhibition, % (concentration not given with the values); 300,000 tested, 0.1% active; AID 1159583; in the data active = fluorescence inhibition mostly above about 23%, no sharp cut-off; inactive = mostly below about 17%
Mtb FBA inh – Mtb fructose-bisphosphate aldolase inhibition | 360,000 tested, 2.3% active | P9WQA3 | purified M. tuberculosis FBA, fluorescence read-out | inhibition, % at 1 µM;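 note: 0% = vehicle and 100% = reference inhibitor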
Target sequence (P9WQA3 whole entry, looked up): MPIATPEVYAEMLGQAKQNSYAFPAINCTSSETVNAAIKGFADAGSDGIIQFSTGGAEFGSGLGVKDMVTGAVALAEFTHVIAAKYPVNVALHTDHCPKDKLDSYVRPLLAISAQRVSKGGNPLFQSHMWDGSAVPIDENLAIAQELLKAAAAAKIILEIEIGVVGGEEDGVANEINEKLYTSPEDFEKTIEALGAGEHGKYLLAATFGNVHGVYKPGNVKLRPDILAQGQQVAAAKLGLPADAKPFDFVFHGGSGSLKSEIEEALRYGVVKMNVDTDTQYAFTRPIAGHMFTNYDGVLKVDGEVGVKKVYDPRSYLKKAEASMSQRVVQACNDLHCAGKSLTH
Mtb BioA inh – BioA (M. tuberculosis) enzyme inhibition; purified M. tuberculosis BioA enzyme, plate reader; inhibition, % at 9.99 µM; 360,000 tested, 0.096% active; AID 602481; in the data active = inhibition above about 40%
GDH-TPI counter-1 – GDH-TPI coupled enzyme inhibition counter-screen. 360,000 tested, 1.2% active. GDH-TPI coupled enzyme counterscreen, NADH absorbance. inhibition, % at 4.8 µM. AID 588335; in the data active = inhibition above about 30%;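 note: 0% = DMSO wells and 100% = wells lacking the enzyme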
FadD28 FP inh – inhibitors of Mycobacterium tuberculosis FadD28 bisubstrate binding; FadD28 bisubstrate probe binding, fluorescence polarization; inhibition, % at 12.5 µM; 360,000 tested, 0.22% active; in the data active = inhibition above about 8.5%, passing the limit was not always enough
Mtb FBA inh conf – Mtb FBA inhibition, confirmed; purified M. tuberculosis FBA, fluorescence read-out; 5,600 tested, 78% active; inhibition, % at 1 µM; shares compounds with Mtb FBA inh;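 note: 0% = vehicle wells and 100% = reference inhibitor wells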
GDH-TPI counter-2 – inhibits GDH-TPI coupling enzymes, flagging Mtb FBA hits. 5,600 tested, 81% active. inhibition, % at 1 µM. GDH-TPI coupled enzyme counterscreen, fluorescence. AID 652141. shares compounds with Mtb FBA inh; in the data active = inhibition above about 10%
Numbers without * were called inactive; · = not tested or not shown; + = active, no number. Cut-off read from the data, not from the text of the source, unless noted: active = inhibition above about 27%; inactive = the rest.

SMILES	Mtb hypoxia inh	Mtb FBA inh	Mtb BioA inh	GDH-TPI counter-1	FadD28 FP inh	Mtb FBA inh conf	GDH-TPI counter-2
CCc1cc(=O)oc2cc(C)cc(OCC(=O)C(C)(C)C)c12	-5.1	65.3*	·	14.2	-0.8	126.2*	105.5*
COc1ccc(-c2oc3ncn4nc(COc5ccccc5)nc4c3c2-c2ccc(OC)cc2)cc1	-5.3	2.0	0.4	9.0	-1.4	·	·
Nc1ccccc1C(=O)NCc1ccc(F)cc1	0.4	77.2*	0.6	10.4	-3.1	·	+
CCCc1nc2ccc(C)cn2c1Cc1cccc(Cl)c1	·	27.2*	0.2	·	-7.1	+	167.8*
Fc1cccc(-c2cc3nc(-c4ccccc4)cc(N4CCC5(CC4)OCCO5)n3n2)c1	·	52.7*	-3.4	7.1	-4.9	-1.6	-5.5
CC(C)Cc1[nH]c(=O)c(C#N)c2c1CCC2	·	52.2*	-1.3	29.1	-1.3	+	168.6*
Cc1ccc(S(=O)(=O)N[C@H]2CC[C@H](CCn3cc(C4CCCC4)nn3)O[C@@H]2CO)cc1	·	·	0.6	·	·	·	·
Cc1ccc(C(=O)CSc2nc(-c3ccccc3)ccc2C#N)cc1	-8.6	0.8	-1.4	3.1	-1.5	·	·
CC(C)c1nc(C(N)=O)c2[nH]c(=O)n(-c3ccc(F)cc3)c2n1	5.3	32.1*	-0.9	18.8	-2.1	+	+
O=C1NC(=O)N(c2ccc(Cl)cc2)C(=O)/C1=C/c1coc2ccc(O)cc2c1=O	0.5	0.0	4.0	21.5	2.8	·	·
Cc1ccc(-c2nnc(-c3ccc4c(c3)OCO4)o2)cc1	-0.7	27.0*	-0.4	11.2	-2.9	74.8*	55.0*
CC(=O)C1=C(O)C(=O)N(c2ccc(S(N)(=O)=O)cc2)C1c1cccc([N+](=O)[O-])c1 (stereo not given)	1.0	3.5	2.2	22.7	-1.3	·	·
COCCNC(=O)C[C@@H]1C[C@H]2c3cc(NC(=O)Nc4ccc(OC)cc4)ccc3O[C@H]2[C@H](CO)O1	·	·	-1.5	·	·	·	·
CCN(Cc1cn2cccnc2n1)C1CCCCC1	2.5	109.3*	-1.5	-5.0	-4.2	-4.0	-2.1
Cc1cccc(NC(=O)c2ccco2)c1C	7.4	1.4	-2.9	15.4	-0.2	·	·
Cc1cc(-c2ccccc2)n2ncc(C#N)c2n1	11.4	55.1*	0.5	24.5	-1.1	-1.6	-6.5
Cc1ccc2nc(-c3cccc(-c4cccc(Cl)c4)c3)c(NCc3ccccc3)n2c1	·	21.1	-1.6	11.8	-1.1	·	·
O=c1ccc2cc3c4c(c2o1)CCCN4CCC3	-2.8	54.4*	-11.0	0.0	-0.2	62.1*	59.7*
CC1(C)Cc2c(c(-c3ccccc3Cl)[nH]c(=O)c2C#N)CO1	·	8.8	1.6	16.7	-2.4	·	·
O=C1C=C(c2cc3ccccc3s2)CCC1	20.2	7.6	-1.2	34.5*	-0.6	·	·
COc1ccc(NC(=O)N(C)C[C@@H]2Oc3c(NC(=O)C4CC4)cccc3C(=O)N([C@@H](C)CO)C[C@@H]2C)cc1	·	·	-2.8	·	·	·	·
Cc1ccc(C=NNC(=O)Cn2nnc(N)n2)o1	3.2	·	·	·	·	·	·
Cc1ccc2[nH]c3c(NCc4ccco4)ncnc3c2c1	5.5	42.3*	6.3	9.6	-3.9	-1.9	-7.1
O=C(Nc1ccc(N2CCOCC2)cc1)C1CCN(S(=O)(=O)c2ccccc2F)CC1	-3.0	36.7*	·	2.9	-4.1	25.8	18.9*
CC(=NN1CCN(c2ccccc2)CC1)c1ccc(O)cc1	1.1	·	·	·	·	·	·
SMILES	Mtb hypoxia inh	Mtb FBA inh	Mtb BioA inh	GDH-TPI counter-1	FadD28 FP inh	Mtb FBA inh conf	GDH-TPI counter-2
Cc1ccc(C)c(N(C(=O)c2snc(C(N)=O)c2N)C(C(=O)NCC2CCCO2)c2cccs2)c1 (stereo not given)	3.6	35.8*	0.3	0.3	-4.8	18.9	7.1
Cc1cc(=O)oc2cc(OCC(=O)N3CCC(O)CC3)c(Cl)cc12	5.6	14.3	2.5	10.3	0.4	·	·
COCC(=O)Nc1ccc2c(c1)[C@H]1C[C@@H](CC(=O)NCc3ccccc3)O[C@H](CO)[C@H]1O2	·	·	-1.0	·	·	·	·
COc1ccc(-c2ccc3c(c2)O[C@H](CN(C)Cc2ccccc2C(=O)O)[C@@H](C)CN([C@H](C)CO)S3(=O)=O)cc1	·	·	3.9	·	·	·	·
CC1CCCCN1Cc1c(O)ccc2c(=O)c(-c3ccc(Cl)cc3Cl)coc12 (stereo not given)	21.6	61.7*	-1.2	18.2	0.1	+	+
Cc1nc(N2CCN(C(=O)c3ccco3)CC2)c(C#N)c2c1CCCC2	0.9	37.9*	-0.5	11.3	-0.7	97.8*	83.1*
C[C@H](CO)N1C[C@H](C)[C@@H](CN(C)Cc2ccc(C(=O)O)cc2)Oc2ccc(NC(=O)Nc3ccc(F)cc3)cc2C1=O	·	·	-2.1	·	·	·	·
Fc1cnc(N2CCOCC2)nc1N1CCc2ccccc21	7.4	-1.9	8.7	29.0	-1.8	·	·
CC(CCc1ccco1)=NNC(=O)CCC(=O)Nc1ccc(Br)cc1	-5.0	·	·	·	·	·	·
C[C@H]1CCCCO[C@H](CN(C)C(=O)C2CCCCC2)[C@@H](C)CN([C@@H](C)CO)C(=O)c2cc(NS(=O)(=O)c3ccc(Cl)cc3)ccc2O1	·	·	0.9	·	·	·	·
CN1C(=O)c2cc(NS(=O)(=O)c3cccc(F)c3)ccc2OC[C@@H]2O[C@H](CC(=O)N3CCc4ccccc4C3)CC[C@H]21	·	·	-0.2	·	·	·	·
C[C@@H]1CN([C@H](C)CO)C(=O)Cc2cc(NS(=O)(=O)c3cn(C)cn3)ccc2O[C@@H]1CN(C)C	·	·	-0.4	·	·	·	·
CCOC(=O)c1cc2c(=O)n3ccccc3nc2n(C)c1=NC(=O)c1c(-c2c(F)cccc2Cl)noc1C	8.1	33.1*	1.2	-4.6	-1.8	162.2*	131.6*
CC(=O)Nc1ccc(S(=O)(=O)Nc2cccc(-c3cn4cccnc4n3)c2)cc1	7.3	64.3*	·	17.6	-8.2	-3.3	-9.3
Cc1ccc(C)c(NC(=O)CSc2nc3nc(-c4cccs4)cc(C(F)(F)F)c3c(=O)[nH]2)c1	10.3	44.0*	-0.3	5.3	-5.9	85.7*	81.8*
O=c1oc(CCO)cc2ccc(-c3ccc4[nH]ccc4c3)cc12	-4.9	4.7	0.1	14.3	-2.3	·	·
CCCCCCSc1cccc(-c2nc3ccccn3c2NCc2ccccc2)c1	·	41.9*	-1.7	13.6	2.8	101.3*	66.4*
O=C(Nc1ccccn1)c1ccc(Br)c(S(=O)(=O)N2CCCCC2)c1	1.8	51.3*	-1.9	2.2	-3.2	+	+
COC(=O)c1c(C)n(-c2ccc(OC)cc2)c2ccc(O)cc12	·	2.2	-0.4	9.7	-1.7	·	·
CO[C@@H]1CN(C)C(=O)c2cc(NC(=O)C3CCC3)ccc2OC[C@@H](C)N(Cc2nccs2)C[C@@H]1C	·	·	3.0	·	·	·	·
CO[C@@H]1CN(C)C(=O)c2cc(NC(=O)NC(C)C)ccc2OC[C@H](C)N(CC2CC2)C[C@H]1C	·	·	-1.6	·	·	·	·
COCCCn1c(=N)c(C(=O)NCc2ccc3c(c2)OCO3)cc2c(=O)n3cccc(C)c3nc21	-4.2	-1.8	·	3.8	-0.4	·	·
COc1ccccc1-c1ccc([C@@H]2[C@H](C#N)N[C@H]2CO)cc1	·	·	-3.2	·	·	·	·
NC(=O)c1cc2ccccc2oc1=NCc1ccccc1	·	2.9	-1.1	6.8	-2.7	·	·
CC(C)Oc1ccc(/C=C(\C#N)C(=O)NC2CC2)cc1	7.5	-3.9	-0.1	16.1	-3.7	·	·

Screening results (PubChem)
